Common to all, as to experiment: DAPPL (digital affinity profiling via proximity ligation, sequencing); 10 mM Tris-HCl pH 7.5, 50 mM NaCl, 1 mM DTT, 4% glycerol, room temperature, 30 min; GST-TFs on glutathione beads, 16-mer random dsDNA library, 0.1% formaldehyde crosslink after washing; high values mean tight binding
The target in experiment [1] is T1, FLI1 (Homo sapiens, UniProt Q01543 1-452).
T1 sequence: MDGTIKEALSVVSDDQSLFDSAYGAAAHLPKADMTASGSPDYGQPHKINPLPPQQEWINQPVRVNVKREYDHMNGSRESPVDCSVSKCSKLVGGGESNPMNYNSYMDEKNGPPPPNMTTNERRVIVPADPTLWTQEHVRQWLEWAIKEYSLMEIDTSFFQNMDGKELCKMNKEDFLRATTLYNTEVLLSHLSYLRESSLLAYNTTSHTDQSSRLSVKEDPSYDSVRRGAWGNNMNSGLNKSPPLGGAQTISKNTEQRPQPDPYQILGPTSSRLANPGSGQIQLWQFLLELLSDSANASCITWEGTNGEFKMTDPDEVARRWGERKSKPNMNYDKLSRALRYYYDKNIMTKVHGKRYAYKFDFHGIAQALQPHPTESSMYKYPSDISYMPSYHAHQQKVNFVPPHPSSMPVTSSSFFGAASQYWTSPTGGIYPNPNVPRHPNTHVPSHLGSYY
To be noted: protein: recombinant; tags: N-terminal GST; dsDNA, one strand shown. Put shortly: (§1)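 After expression in yeast as GST fusions, human transcription factors were bound to glutathione beads, DNA-barcoded and mixed with a tag-only sample. The pools were incubated with 200 nmole of a 16-mer random double-stranded DNA library in Tris/NaCl/DTT/glycerol buffer (30 min, room temperature), washed and crosslinked with 0.1% formaldehyde. Proximity ligation with BsaI/T4 ligase ran for 1 h at 37 °C, before PCR amplification and sequencing on an Illumina NextSeq500. Binding signal is a hexamer's read frequency for a factor divided by its frequency for the tag-only sample.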

Experiment [2] concerns the target T2, ELK1 (Homo sapiens, UniProt P19419 1-428).
T2 sequence: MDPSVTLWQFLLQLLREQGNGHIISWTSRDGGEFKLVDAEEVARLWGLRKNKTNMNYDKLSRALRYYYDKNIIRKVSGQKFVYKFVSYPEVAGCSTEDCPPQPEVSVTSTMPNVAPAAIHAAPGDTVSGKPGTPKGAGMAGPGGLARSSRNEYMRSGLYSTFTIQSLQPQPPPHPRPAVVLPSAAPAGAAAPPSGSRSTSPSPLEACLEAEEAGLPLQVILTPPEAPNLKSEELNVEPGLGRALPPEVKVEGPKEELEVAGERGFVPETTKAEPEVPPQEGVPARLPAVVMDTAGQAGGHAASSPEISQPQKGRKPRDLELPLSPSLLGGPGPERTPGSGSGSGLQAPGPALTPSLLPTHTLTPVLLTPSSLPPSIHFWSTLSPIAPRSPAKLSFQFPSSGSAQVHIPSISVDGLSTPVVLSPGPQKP
The following applies: protein: recombinant; tags: N-terminal GST; dsDNA, one strand shown. Put shortly: as §1

The target in experiment [3] is T3, GABPA (Homo sapiens, UniProt Q06546 1-454).
T3 sequence: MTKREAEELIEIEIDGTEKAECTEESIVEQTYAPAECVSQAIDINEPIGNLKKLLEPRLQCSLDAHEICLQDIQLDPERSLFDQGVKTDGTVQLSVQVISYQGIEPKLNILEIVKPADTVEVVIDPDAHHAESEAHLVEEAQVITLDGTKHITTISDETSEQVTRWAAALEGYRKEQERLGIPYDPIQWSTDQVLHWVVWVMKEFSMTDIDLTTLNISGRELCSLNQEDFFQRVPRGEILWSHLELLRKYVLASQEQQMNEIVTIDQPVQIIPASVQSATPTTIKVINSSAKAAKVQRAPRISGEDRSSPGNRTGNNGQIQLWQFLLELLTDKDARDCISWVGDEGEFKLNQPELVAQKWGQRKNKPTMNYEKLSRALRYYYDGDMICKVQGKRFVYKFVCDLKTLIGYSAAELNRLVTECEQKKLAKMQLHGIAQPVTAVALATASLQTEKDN
To be noted: protein: recombinant; tags: N-terminal GST; dsDNA, one strand shown. Put shortly:
as §1

In experiment [4] the target is T4, ERG (Homo sapiens, UniProt P11308 1-479).
T4 sequence: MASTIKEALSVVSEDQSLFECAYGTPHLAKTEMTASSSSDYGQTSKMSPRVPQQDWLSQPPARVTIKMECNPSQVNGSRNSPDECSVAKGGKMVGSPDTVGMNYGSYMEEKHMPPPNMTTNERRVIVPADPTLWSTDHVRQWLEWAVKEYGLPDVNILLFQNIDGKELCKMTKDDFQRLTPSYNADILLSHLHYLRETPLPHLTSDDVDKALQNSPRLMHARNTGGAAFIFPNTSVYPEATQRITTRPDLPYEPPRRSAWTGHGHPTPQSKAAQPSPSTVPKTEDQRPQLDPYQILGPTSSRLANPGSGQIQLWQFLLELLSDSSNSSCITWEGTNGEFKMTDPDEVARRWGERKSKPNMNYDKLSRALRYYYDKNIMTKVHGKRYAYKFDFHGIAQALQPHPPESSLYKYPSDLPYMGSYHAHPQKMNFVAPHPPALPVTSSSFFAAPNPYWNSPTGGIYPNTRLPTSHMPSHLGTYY
The following applies: protein: recombinant; tags: N-terminal GST; dsDNA, one strand shown. The essentials:
as §1

Experiment [5] addresses ELF1 (Homo sapiens, UniProt P32519 1-619). To be noted: protein: recombinant; tags: N-terminal GST; dsDNA, one strand shown. The essentials:
as §1

In experiment [6] the target is T5, EHF (Homo sapiens, UniProt Q9NZC4 1-300).
T5 sequence: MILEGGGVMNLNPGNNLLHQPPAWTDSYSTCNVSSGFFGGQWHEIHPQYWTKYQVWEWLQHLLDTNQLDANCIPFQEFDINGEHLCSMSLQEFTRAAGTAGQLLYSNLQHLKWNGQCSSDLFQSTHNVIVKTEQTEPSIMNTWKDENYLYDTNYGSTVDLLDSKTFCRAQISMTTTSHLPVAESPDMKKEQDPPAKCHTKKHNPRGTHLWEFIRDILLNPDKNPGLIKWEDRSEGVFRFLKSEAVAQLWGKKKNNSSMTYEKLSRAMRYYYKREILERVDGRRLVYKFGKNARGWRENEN
The following applies: protein: recombinant; tags: N-terminal GST; dsDNA, one strand shown. The essentials: as §1

Experiment [7] deals with SPI1 (Homo sapiens, UniProt P17947 1-270). To be noted: protein: recombinant; tags: N-terminal GST; dsDNA, one strand shown. Put shortly: as §1
In experiment [8] the target is SPIB (Homo sapiens, UniProt Q01892 1-262). The following applies: protein: recombinant; tags: N-terminal GST; dsDNA, one strand shown. The essentials: as §1
Sequence of SPIB (Q01892 whole entry): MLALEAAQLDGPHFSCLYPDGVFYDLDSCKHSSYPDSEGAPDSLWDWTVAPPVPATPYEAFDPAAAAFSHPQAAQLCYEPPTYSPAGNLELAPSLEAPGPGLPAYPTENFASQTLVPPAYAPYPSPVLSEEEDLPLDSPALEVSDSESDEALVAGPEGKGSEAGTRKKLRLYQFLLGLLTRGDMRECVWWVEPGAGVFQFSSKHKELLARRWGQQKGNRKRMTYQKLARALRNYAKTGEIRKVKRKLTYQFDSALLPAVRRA
Experiment [9] deals with T6, ELK3 (Homo sapiens, UniProt P41970 1-407).
T6 sequence: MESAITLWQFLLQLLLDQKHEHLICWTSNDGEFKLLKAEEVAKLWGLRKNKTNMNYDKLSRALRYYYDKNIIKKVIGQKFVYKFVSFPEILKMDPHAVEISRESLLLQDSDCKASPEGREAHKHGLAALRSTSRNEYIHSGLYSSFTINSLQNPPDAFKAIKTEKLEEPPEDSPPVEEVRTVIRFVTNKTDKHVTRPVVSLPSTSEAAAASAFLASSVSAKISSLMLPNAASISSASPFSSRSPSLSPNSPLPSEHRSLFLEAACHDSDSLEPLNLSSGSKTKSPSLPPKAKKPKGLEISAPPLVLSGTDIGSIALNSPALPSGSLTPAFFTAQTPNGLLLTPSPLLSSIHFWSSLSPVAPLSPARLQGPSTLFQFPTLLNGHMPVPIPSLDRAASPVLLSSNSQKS
The following applies: protein: recombinant; tags: N-terminal GST; dsDNA, one strand shown. Put shortly:
as §1

In experiment [10] the target is T7, FEV (Homo sapiens, UniProt Q99581 1-238).
T7 sequence: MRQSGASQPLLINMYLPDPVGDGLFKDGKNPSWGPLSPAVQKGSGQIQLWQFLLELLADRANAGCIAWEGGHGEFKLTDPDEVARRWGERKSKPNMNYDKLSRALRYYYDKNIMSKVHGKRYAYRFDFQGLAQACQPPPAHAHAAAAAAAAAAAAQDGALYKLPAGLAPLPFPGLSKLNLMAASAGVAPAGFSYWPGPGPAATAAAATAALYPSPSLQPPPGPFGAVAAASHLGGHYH
The following applies: protein: recombinant; tags: N-terminal GST; dsDNA, one strand shown. Put shortly:
as §1

In experiment [11] the target is ETV5 (Homo sapiens, UniProt P41161 1-510). The following applies: protein: recombinant; tags: N-terminal GST; dsDNA, one strand shown. Put shortly: as §1
Sequence of ETV5 (P41161 whole entry): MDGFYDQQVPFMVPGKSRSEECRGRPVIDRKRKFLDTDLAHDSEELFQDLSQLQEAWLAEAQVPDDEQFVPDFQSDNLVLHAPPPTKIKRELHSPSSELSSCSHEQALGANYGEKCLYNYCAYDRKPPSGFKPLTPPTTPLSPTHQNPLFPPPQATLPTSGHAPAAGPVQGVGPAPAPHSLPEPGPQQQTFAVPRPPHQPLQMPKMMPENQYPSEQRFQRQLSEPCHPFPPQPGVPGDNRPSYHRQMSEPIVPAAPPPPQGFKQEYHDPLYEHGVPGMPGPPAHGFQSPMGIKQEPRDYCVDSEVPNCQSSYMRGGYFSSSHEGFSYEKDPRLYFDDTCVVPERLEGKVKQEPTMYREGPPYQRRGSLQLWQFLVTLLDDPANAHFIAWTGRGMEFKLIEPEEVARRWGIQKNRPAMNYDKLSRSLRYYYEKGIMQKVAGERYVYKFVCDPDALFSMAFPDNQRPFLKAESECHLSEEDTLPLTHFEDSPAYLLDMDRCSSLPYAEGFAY
The target of experiment [12] is HSF1 (Homo sapiens, UniProt Q00613 1-529). The following applies: protein: recombinant; tags: N-terminal GST; chain copies: 3; dsDNA, one strand shown. Put shortly:
as §1

In experiment [13] the target is T8, SPIC (Homo sapiens, UniProt Q8N5J4 1-248).
T8 sequence: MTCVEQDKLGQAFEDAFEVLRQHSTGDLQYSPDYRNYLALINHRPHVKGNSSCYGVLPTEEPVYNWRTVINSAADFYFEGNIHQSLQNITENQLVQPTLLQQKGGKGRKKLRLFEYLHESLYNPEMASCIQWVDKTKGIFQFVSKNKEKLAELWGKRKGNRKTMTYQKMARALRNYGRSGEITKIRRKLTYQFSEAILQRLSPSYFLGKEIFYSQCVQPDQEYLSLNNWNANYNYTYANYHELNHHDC
To be noted: protein: recombinant; tags: N-terminal GST; dsDNA, one strand shown. Put shortly:
as §1

In experiment [14] the target is ELF4 (Homo sapiens, UniProt Q99607 1-663). The following applies: protein: recombinant; tags: N-terminal GST; dsDNA, one strand shown. Put shortly: as §1
Sequence of ELF4 (Q99607 whole entry): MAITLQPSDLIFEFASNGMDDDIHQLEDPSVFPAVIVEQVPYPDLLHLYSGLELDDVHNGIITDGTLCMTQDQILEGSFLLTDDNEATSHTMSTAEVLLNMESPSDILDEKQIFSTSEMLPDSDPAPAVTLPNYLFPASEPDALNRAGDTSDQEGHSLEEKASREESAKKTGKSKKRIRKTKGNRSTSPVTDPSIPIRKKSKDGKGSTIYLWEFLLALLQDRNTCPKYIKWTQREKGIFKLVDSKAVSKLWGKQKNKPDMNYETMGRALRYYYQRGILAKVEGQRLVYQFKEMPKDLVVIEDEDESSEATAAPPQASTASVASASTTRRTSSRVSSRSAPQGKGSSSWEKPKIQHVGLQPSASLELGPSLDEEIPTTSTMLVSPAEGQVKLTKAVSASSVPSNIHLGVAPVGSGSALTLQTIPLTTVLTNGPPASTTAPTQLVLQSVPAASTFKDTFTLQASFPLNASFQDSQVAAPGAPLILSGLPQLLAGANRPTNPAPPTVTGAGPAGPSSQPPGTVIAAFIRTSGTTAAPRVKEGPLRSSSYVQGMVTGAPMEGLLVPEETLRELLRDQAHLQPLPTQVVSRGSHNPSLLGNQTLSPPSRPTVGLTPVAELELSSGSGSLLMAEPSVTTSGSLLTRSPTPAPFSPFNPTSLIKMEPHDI
Experiment [15] addresses T9, ELK4 (Homo sapiens, UniProt P28324-2 1-405).
T9 sequence: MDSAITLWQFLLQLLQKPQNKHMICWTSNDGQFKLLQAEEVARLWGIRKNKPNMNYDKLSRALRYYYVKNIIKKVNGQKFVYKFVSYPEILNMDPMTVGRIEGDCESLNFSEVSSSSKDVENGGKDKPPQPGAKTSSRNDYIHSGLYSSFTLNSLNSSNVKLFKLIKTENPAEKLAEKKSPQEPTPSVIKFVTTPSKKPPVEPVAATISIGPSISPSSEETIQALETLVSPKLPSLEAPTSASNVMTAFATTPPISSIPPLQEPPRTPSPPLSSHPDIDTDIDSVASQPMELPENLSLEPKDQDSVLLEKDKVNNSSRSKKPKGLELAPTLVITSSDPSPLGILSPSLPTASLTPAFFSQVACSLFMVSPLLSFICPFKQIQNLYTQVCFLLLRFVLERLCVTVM
To be noted: protein: recombinant; tags: N-terminal GST; dsDNA, one strand shown. The essentials:
as §1

For experiment [16], the target named is T10, ETV2 (Homo sapiens, UniProt O00321 1-342).
T10 sequence: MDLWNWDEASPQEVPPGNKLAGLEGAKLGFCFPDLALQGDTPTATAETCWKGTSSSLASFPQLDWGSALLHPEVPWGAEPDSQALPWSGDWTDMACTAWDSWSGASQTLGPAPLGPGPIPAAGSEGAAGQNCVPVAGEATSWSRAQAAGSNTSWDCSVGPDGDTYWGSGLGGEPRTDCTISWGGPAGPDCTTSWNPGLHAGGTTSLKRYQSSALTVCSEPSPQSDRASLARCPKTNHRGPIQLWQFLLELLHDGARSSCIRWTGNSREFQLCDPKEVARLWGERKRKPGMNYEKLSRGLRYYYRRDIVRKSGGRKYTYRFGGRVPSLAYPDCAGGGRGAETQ
The following applies: protein: recombinant; tags: N-terminal GST; dsDNA, one strand shown. Put shortly: as §1

In experiment [17] the target is T11, ELF3 (Homo sapiens, UniProt P78545 1-371).
T11 sequence: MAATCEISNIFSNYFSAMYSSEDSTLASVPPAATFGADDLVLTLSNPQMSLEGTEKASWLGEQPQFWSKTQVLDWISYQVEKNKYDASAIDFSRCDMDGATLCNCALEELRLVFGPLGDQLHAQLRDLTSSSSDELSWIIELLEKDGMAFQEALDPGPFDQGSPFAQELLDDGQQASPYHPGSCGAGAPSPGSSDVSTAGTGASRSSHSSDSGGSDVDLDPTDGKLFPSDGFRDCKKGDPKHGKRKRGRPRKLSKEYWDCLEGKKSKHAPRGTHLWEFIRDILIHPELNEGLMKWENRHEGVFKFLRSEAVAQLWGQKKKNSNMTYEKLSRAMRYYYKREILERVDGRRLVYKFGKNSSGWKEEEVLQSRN
The following applies: protein: recombinant; tags: N-terminal GST; dsDNA, one strand shown. The essentials: as §1

The target of experiment [18] is ETV1 (Homo sapiens, UniProt P50549 1-477). The following applies: protein: recombinant; tags: N-terminal GST; dsDNA, one strand shown. The essentials:
as §1

Sequence of ELF1 (P32519 whole entry): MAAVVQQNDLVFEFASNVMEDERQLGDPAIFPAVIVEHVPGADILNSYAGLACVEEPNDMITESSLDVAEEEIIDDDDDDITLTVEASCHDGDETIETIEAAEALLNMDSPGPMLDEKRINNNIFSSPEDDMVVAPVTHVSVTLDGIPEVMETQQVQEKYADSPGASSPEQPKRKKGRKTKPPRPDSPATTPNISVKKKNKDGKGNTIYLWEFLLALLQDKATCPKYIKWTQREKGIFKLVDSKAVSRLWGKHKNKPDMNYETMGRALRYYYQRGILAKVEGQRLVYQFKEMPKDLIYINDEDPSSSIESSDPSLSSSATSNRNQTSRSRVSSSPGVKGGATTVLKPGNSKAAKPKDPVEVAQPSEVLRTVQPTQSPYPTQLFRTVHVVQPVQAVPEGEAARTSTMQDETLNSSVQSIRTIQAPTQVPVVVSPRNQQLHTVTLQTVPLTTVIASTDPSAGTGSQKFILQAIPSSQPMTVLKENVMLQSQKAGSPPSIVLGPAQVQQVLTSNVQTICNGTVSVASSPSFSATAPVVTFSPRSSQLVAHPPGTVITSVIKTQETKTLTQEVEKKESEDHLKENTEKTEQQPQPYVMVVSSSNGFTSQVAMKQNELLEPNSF
Sequence of ETV1 (P50549 whole entry): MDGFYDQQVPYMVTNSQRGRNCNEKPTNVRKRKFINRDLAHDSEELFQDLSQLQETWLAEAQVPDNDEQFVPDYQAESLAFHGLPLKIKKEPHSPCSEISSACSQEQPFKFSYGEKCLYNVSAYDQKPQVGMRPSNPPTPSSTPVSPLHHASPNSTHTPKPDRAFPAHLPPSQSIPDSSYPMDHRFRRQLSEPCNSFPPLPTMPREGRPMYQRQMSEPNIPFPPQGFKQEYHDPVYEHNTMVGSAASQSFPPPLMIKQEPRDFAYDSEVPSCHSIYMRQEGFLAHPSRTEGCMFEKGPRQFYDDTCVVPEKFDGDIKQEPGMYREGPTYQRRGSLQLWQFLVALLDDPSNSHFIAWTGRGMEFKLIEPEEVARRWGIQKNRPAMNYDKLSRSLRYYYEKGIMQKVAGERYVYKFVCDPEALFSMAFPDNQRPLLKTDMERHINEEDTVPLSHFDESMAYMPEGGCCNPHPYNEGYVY
Sequence of HSF1 (Q00613 whole entry): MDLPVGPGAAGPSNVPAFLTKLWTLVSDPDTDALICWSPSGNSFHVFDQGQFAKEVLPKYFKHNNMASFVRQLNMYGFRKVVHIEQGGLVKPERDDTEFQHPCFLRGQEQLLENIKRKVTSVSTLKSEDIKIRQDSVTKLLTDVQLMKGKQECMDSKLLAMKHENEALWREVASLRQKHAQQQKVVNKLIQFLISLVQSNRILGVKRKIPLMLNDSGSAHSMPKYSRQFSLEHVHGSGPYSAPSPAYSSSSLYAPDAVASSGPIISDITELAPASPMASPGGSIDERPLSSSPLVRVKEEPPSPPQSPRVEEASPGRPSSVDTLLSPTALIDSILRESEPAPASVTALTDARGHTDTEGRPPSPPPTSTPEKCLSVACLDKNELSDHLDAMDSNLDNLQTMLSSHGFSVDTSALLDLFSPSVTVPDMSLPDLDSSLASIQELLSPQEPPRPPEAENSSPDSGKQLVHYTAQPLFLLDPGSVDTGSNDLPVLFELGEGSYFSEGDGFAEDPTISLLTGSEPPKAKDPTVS

TCGTAC: the binding signal in [1] was 1.13 fold enrichment (6-mer frequency, TF over GST control); in [2], 1.13 fold enrichment (6-mer frequency, TF over GST control); in experiment [3], 1.18 fold enrichment (6-mer frequency, TF over GST control); in experiment [4] it was 1.06 fold enrichment (6-mer frequency, TF over GST control); in experiment [5], 1.14 fold enrichment (6-mer frequency, TF over GST control); in [6], 1.14 fold enrichment (6-mer frequency, TF over GST control). Also, the binding signal in experiment [7] is 1.06 fold enrichment (6-mer frequency, TF over GST control); in experiment [8] it was 1.04 fold enrichment (6-mer frequency, TF over GST control); in experiment [9], 1.11 fold enrichment (6-mer frequency, TF over GST control); in experiment [10] it was 1.13 fold enrichment (6-mer frequency, TF over GST control); in [11], 1.13 fold enrichment (6-mer frequency, TF over GST control); in experiment [12], 1.06 fold enrichment (6-mer frequency, TF over GST control). The binding signal is 1.09 fold enrichment (6-mer frequency, TF over GST control) in [13]; 1.14 fold enrichment (6-mer frequency, TF over GST control) in experiment [14]; 1.03 fold enrichment (6-mer frequency, TF over GST control) in experiment [15]; 1.22 fold enrichment (6-mer frequency, TF over GST control) in experiment [16]; 1.22 fold enrichment (6-mer frequency, TF over GST control) in experiment [17]; 1.18 fold enrichment (6-mer frequency, TF over GST control) in [18].

Source of the values: PMC7862700, “An all-to-all approach to the identification of sequence-specific readers for epigenetic DNA modifications on cytosine”.
